Data as given in paper PMC5540273 (PLoS ONE, 2017).

Tests used:
Settings in all cases: concentration: 1 μM, replicates: in singlicate; n = 1
[1] = tested on: RPS6KA4(Kin.Dom.1-N-terminal)
[2] = tested on: RPS6KA4(Kin.Dom.2-C-terminal)
[3] = tested on: RPS6KA5(Kin.Dom.1-N-terminal)
[4] = tested on: RPS6KA5(Kin.Dom.2-C-terminal)
[5] = tested on: T1, RSK1(Kin.Dom.1-N-terminal)
T1 construct: gene RPS6KA1

[6] = tested on: T2, RSK1(Kin.Dom.2-C-terminal)
T2 construct: gene RPS6KA1

[7] = tested on: T3, RSK2(Kin.Dom.1-N-terminal)
T3 construct: gene RPS6KA3

[8] = tested on: T4, RSK2(Kin.Dom.2-C-terminal)
T4 construct: gene RPS6KA3

[9] = tested on: T5, RSK3(Kin.Dom.1-N-terminal)
T5 construct: gene RPS6KA2

[10] = tested on: T6, RSK3(Kin.Dom.2-C-terminal)
T6 construct: gene RPS6KA2
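Also: KINOMEscan kinase panel screen.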

SMILES | %Inh [1] [%] | %Inh [2] [%] | %Inh [3] [%] | %Inh [4] [%] | %Inh [5] [%] | %Inh [6] [%] | %Inh [7] [%] | %Inh [8] [%] | %Inh [9] [%] | %Inh [10] [%]
COc1cc(Nc2ccnc3cc(-c4ccncc4)ccc23)cc(OC)c1OC.Cl [GW494610] | 8 | 0 | 22 | 0 | 0 | 0 | 5 | 20 | 1 | 0
CS(=O)(=O)c1cccc(CNc2nc(Nc3ccc4c(c3)CCC(=O)N4)ncc2C(F)(F)F)c1 | 26 | 0 | 0 | 5 | 44 | 0 | 80 | 0 | 59 | 0
CN(c1ccc2c(c1)nc(NCc1ccccc1)n2C)c1ccnc(Nc2ccc(CS(C)(=O)=O)cc2)n1.Cl [GW811603] | 7 | 0 | 0 | 0 | 2 | 0 | 0 | 24 | 0 | 23
CC(C)NCC(Cc1ccccc1)NC(=O)c1cc(Br)c(-c2ccnc3[nH]ccc23)s1.Cl.Cl (stereo not shown) [GSK1383281] | 76 | 0 | 48 | 22 | 50 | 0 | 25 | 0 | 16 | 6
CCOc1nccc(-c2c(-c3ccc(F)cc3)ncn2C2CCNCC2)n1 [SB-249175] | 8 | 32 | 100 | 0 | 16 | 20 | 52 | 39 | 17 | 20
CCNC(=O)/C=C/c1n[nH]c2cc(Sc3ccccc3C(=O)NC)ccc12 | 8 | 21 | 4 | 0 | 24 | 15 | 8 | 0 | 8 | 34
CC(=O)Nc1cn2nc(Oc3cccc(NC(=O)c4cccc(C(F)(F)F)c4)c3)ccc2n1 | 47 | 0 | 0 | 6 | 0 | 0 | 0 | 30 | 0 | 5
NCCC(NC(=O)c1cc(Br)c(-c2ccnc3[nH]ccc23)s1)c1ccccc1.O=C(O)C(F)(F)F.O=C(O)C(F)(F)F (stereo not shown) [GSK1307810] | 44 | 39 | 46 | 46 | 37 | 31 | 44 | 0 | 13 | 0
Cc1nn2c(=O)cc(N3CCO[C@H](C)C3)nc2n1Cc1cccc(Cl)c1Cl [GSK2373693] | 18 | 39 | 19 | 24 | 0 | 4 | 10 | 5 | 26 | 4
Cc1cc(-c2ccnc(Nc3cccc(C#N)c3)n2)cc(C)c1O [GSK1440913] | 0 | 0 | 0 | 0 | 12 | 17 | 5 | 0 | 26 | 21
CCn1c(-c2nonc2N)nc2c(-c3ccccc3)ncc(OCCCN)c21.O=C(O)C(F)(F)F.O=C(O)C(F)(F)F [GSK260205] | 0 | 0 | 31 | 8 | 19 | 50 | 80 | 0 | 99.7 | 1
N#Cc1cnc2cc(-c3cnc(CNCCN4CCOCC4)s3)ccc2c1Nc1ccc(Oc2ccccc2)cc1 [GW664114] | 41 | 0 | 76 | 28 | 91.7 | 32 | 79 | 1 | 78 | 16
Nc1ncc(-c2cn[nH]c2)c2scc(-c3ccc4c(c3)CCN4C(=O)Cc3ccccc3)c12 [GSK2593067] | 37 | 0 | 24 | 0 | 22 | 2 | 0 | 2 | 31 | 0
Cn1cc(-c2ccc3c(c2)CCN3C(=O)Cc2cc(F)cc(F)c2F)c2c(N)ncnc21 [GSK2634140] | 19 | 0 | 20 | 0 | 21 | 0 | 12 | 0 | 12 | 0
O=C(Nc1n[nH]c2nc(-c3ccccc3)ccc12)C1CC1 [SB-708999] | 5 | 0 | 13 | 4 | 0 | 0 | 0 | 32 | 4 | 0
O=C(Nc1n[nH]c2nc(-c3ccccc3O)ccc12)C1CC1 [SB-711880] | 0 | 7 | 0 | 0 | 4 | 0 | 54 | 0 | 11 | 31
